# Screening data: PubChem BioAssay, National Center for Advancing Translational Sciences (NCATS)
# The list is not random: actives were taken first. Their share in the collection is about 18%.
# TDP1 inh – inhibitors of human tyrosyl-DNA phosphodiesterase TDP1; Q9NUW8; recombinant TDP1, AlphaScreen DNA substrate cleavage; Potency, µM (highest dose often 130 µM), most hits filed as inhibitors; 350,000 tested, 0.28% active; also: nearly all actives have a fitted effect of over 40% in size
#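 Recombinant E. coli-expressed Tdp1 (1 nM) preincubated with compound 15 min at RT, then 5'-biotin/3'-phosphotyrosine-FITC DNA substrate (15 nM) added for 5 min. AlphaScreen beads (10 ug/ml) added, 10 min RT; tyrosine-FITC cleavage read as signal loss.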
# VDR inhibitor – vitamin D3 receptor (human) inhibition; VDR-SRC2-3 peptide fluorescence polarization, 2 h; Potency, µM, hits mostly inhibitors; 400,000 tested, 0.93% active
# Target sequence (P11473 whole entry, looked up): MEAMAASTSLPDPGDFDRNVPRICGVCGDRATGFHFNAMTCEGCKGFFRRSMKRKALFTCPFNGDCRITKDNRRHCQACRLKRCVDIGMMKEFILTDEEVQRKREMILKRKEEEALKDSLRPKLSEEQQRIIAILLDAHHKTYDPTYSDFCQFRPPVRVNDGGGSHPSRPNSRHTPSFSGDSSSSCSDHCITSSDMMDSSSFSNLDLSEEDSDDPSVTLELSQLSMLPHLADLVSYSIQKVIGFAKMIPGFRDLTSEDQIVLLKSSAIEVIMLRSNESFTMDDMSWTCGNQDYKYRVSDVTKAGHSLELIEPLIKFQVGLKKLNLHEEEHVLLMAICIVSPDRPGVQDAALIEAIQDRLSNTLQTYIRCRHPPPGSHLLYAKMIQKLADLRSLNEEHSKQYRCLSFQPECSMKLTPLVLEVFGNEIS
#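 Inhibition of the VDR/SRC2-3 peptide interaction is quantified by fluorescence polarization. Compounds (23 nl, pintool) incubate with the reagents for 2 hours at ambient room temperature.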
# GCN5L2 inh – GCN5L2 (KAT2A) acetyltransferase inhibition; AID 504327; Q92830; Potency, µM (titrated, usually from 58.9 µM), actives largely listed as inhibitors; 390,000 tested, 0.21% active; GCN5L2 HAT assay, ThioGlo1 CoA-SH fluorescence
#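 Compounds, pin-transferred from DMSO stocks, meet 20nM GCN5L2 for 15 min before the reaction begins with H3(1-25) peptide (75uM) and acetyl-CoA (70uM). Thiol-reactive ThioGlo1 reports CoA release over 20 min at room temperature.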
# DT40 TDP1 CPT – DT40-hTDP1 cell growth loss with CPT; chicken DT40 Tdp1-/-;hTDP1 cells + 20 nM CPT, ATP luminescence, 48 h; Potency, µM (series often up to 46.2 µM), hits mostly inhibitors; 420,000 tested, 12% active; also: nearly all actives have a fitted effect of over 55% in size
#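 Cell growth measured by CellTiter-Glo luminescence after a minimum 48 h, 37 C compound exposure with 20 nM CPT in Tdp1-knockout DT40 cells stably expressing hTDP1, seeded 400/well; qHTS titration format.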
# PLK1 PBD inh – blocks phosphopeptide binding to human PLK1 polo-box domain | P53350 | AID 720504 | 360,000 tested, 2.8% active | Potency, µM, hits mostly inhibitors | Plk1 PBD binding of FITC phosphopeptide, fluorescence polarization; also: series mostly up to about 57 µM; nearly all actives have a fitted effect of over 65% in size
# TDP1 cell noCPT – qHTS for Inhibitors of human tyrosyl-DNA phosphodiesterase 1 (TDP1): qHTS in cells in absence of CPT. Potency, µM (top dose mostly 46.2 µM), most hits filed as inhibitors. DT40 Tdp1-/- hTDP1 cells, no CPT, ATP luminescence, 48 h. AID 686978, 2013. 420,000 tested, 15% active; also: nearly all actives have a fitted effect of over 55% in size
#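 Seeded 400 DT40-hTDP1 cells/well (vehicle DMSO, no 20 nM CPT); pinned compounds; ≥48 hr at 37 °C; CellTiter-Glo luminescence as viability measure.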
# A number is an active result; . = inactive; ? = inconclusive; / = no result shown; [ ] = remark or other dose. Calls follow the shape of the dose curve; as a rule, active = well fitted curve in the direction sought with a large enough effect; inconclusive = small, poorly fitted or top-dose-only effect, or another doubt; inactive = no such curve, though single readings can be large; an effect the other way counts as inactive or inconclusive.
SMILES,TDP1 inh,VDR inhibitor,GCN5L2 inh,DT40 TDP1 CPT,PLK1 PBD inh,TDP1 cell noCPT
COc1ccc(C2=CC(=O)C[C@H](c3ccc(Cl)cc3)C2)cc1,.,.,.,16.4µM,.,?
CC(C)OCCCNC(=O)CN1C(=O)COc2ccc(S(=O)(=O)N3CCOCC3)cc21,.,.,.,.,/,.
COc1cccc(N2CCN(C(=O)c3ccc(CS(=O)Cc4ccccc4Cl)o3)CC2)c1 (centres undefined),.,.,.,?,.,?
O=S(=O)(Nc1cccc(C(F)(F)F)c1)c1ccc(NS(=O)(=O)c2ccc3c(c2)OCCO3)cc1,/,.,.,.,/,.
COc1ccc(NC(=O)C2=CC(c3ccc(C)cc3)=NS(=O)(=O)N2C)cc1OC,/,.,?,23µM,.,21µM
Cn1c(C(=O)N2CCCC(C(=O)N3CCN(C(=O)c4ccco4)CC3)C2)cc2sccc21 (centres undefined),.,.,.,15µM,.,?
COc1ccc(C(=O)C2CCCN(C/C=C/c3ccccc3OC)C2)c(OC)c1 (centres undefined),/,.,?,21µM,.,2.6µM
CC12CC(NC(=O)N1c1cccc(C(=O)NCc3ccccc3)c1)c1ccccc1O2 (centres undefined),.,/,.,/,/,/
COc1ccc(C(=O)c2c(N)c(-c3nc(-c4ccc(OC)cc4)cs3)c3ccccn23)cc1,.,.,.,.,/,.
Cn1c(=O)c(C(=O)COC(=O)c2cc(C3CC3)nc3ccccc23)c(N)n(Cc2ccccc2)c1=O,.,.,.,21µM,.,16µM
CC(=O)c1cccc(NC(=O)c2cc(-c3ccco3)on2)c1,.,.,.,.,.,.
Cc1c(Cl)cccc1NS(=O)(=O)c1cc2c(cc1F)NC(=O)CC2,.,/,/,/,/,/
CCC1CN(CCNC(=O)c2cc(C)nn2CC)Cc2cc(OC)ccc2O1 (centres undefined),/,/,/,.[9.04 µM],/,?
COc1ccc(CCn2c(=N)c(C(=O)NC3CCCC3)cc3c(=O)n4cccc(C)c4nc32)cc1,.,.,.,1.5µM,.,1.8µM
COCCn1c(Cc2ccccc2)nnc1SCc1nc2ccccc2c(=O)[nH]1,.,.,.,?,.,16µM
Cc1ccc2oc(=O)c3c4cc(O)c(O)c(C)c4oc3c2c1,.,/,/,/,/,/
Cc1nccn1CCOc1ccc(Cl)cc1,/,.,.,.,.,.
CCN(C(=O)C1CCC(CNS(=O)(=O)c2cccc3nsnc23)CC1)c1ccc(C)c(C)c1 (centres undefined),.,.,.,?,/,26µM
O=C(O)CC1S/C(=N/N=C/c2ccc(-c3ccc(Cl)cc3[N+](=O)[O-])o2)NC1=O (centres undefined),.,?,.,?,16.8µM,?
O=C(/C=C/c1ccccc1)NC(=S)NNC(=O)Cc1cccs1,.,.,.,?,.,18.4µM
O=c1c(S(=O)(=O)c2cccc(Cl)c2)cn(Cc2ccccc2)c2cc(N3CCCCC3)c(F)cc12,.,.,.,.,/,.
COc1cc(C2NC(=O)N(C)C3=C2C(=O)N(c2ccccc2)C3)ccc1O (centres undefined),.,.,.,/,/,/
CCOC(=O)c1c(-c2ccc(F)cc2)csc1NC(=O)CCN1CCOCC1,/,.,.,?,.,20.6µM
COc1ccc(N2CC(C(=O)Nc3ccccc3N3CCCC3)CC2=O)c(OC)c1 (centres undefined),.,.,.,2.91µM,.,4.61µM
Cc1ccc(C)c(NC(=S)NNc2ccc(F)cc2F)c1,/,10µM,.,?,?,?
SMILES,TDP1 inh,VDR inhibitor,GCN5L2 inh,DT40 TDP1 CPT,PLK1 PBD inh,TDP1 cell noCPT
CCOc1ccc(N(C(=O)c2ccc(C)cc2)S(=O)(=O)c2ccc3c(c2)n(C)c(=O)n3C)cc1,.,.,.,.,/,?
CC(C)c1ccc(C(=O)N2CCCC(c3cc(C(=O)Nc4ccc5c(c4)OCO5)no3)C2)cc1 (centres undefined),/,/,/,?,.,21µM
C=CCN(CC(O)c1cccc([N+](=O)[O-])c1)C(C)CCc1ccccc1 (centres undefined),/,.,.,?,.,21µM
COc1ccccc1NC(=O)CNc1ccc(F)c(Cl)c1,.,.,.,.,.,.
NC(=O)C1CCCN(S(=O)(=O)c2ccccc2)C1 (centres undefined),.,.,.,.,.,.
CCc1nc(C)cn1S(=O)(=O)c1ccc(Cl)c(Cl)c1Cl,.,.,.,18µM,.,21µM
Cc1ccc2c(c1)-n1c(nc3cc(Cl)ccc3c1=O)C(CC(C)C)NC2=O (centres undefined),.,/,.,/,/,/
COc1ccc(C(=O)c2sc(Nc3ccccc3)nc2N)cc1,.,.,.,?,.,?
COc1ccc2c(c1)-c1nc(-n3ncc(C(=O)NCc4cccnc4)c3C3CC3)ncc1CC2,/,/,/,.[9.04 µM],/,23µM
CCOc1ccc2nc(NCCCNC(=O)c3cc(OC)c(OC)c(OC)c3)c(C#N)cc2c1,/,.,.,13µM,.,16µM
COC(=O)NC(CC(C)=O)c1ccco1 (centres undefined),.[21 µM],/,/,/,/,/
COC(=O)c1sccc1NC(=O)c1cccc(OC)c1,.,?,.[0.501 µM],?,19µM,21µM
COc1ccc(CCN2C(=O)CSC2=Nc2ccc(C(C)C)cc2)cc1OC,.,.,.,15µM,.,9.2µM
C=CCSc1nc2ccsc2c(=O)n1-c1cccnc1,.,.,.,.,26.7µM,.
O=C(CN1C(=O)/C(=C/c2cccc(Br)c2)SC1=S)N1CCCC1,.,.,.,3.26µM,.,9.2µM
Cc1c(C(=O)OC2CCCC2C)[nH]c2c1C(=O)CCC2 (centres undefined),.,.,.,21µM,.,?
CCOC(=O)N1CCC(NC(=O)c2c(C)nn(-c3ccc(C)cc3)c2-n2cccc2)CC1,.,.,.,/,/,/
CCOC(=O)N/N=C\c1ccc(-c2cc(Cl)ccc2Cl)o1,.,.,.,?,.,.
COc1c(C)cc(Br)cc1C(=O)Nc1ccc(N2CCN(S(C)(=O)=O)CC2)cc1,.,.,.,?,.,.
CN1CCN(c2oc(-c3ccccc3)nc2S(=O)(=O)c2ccc(Br)cc2)CC1,.,.,.,16.4µM,.,?
O=C(CSc1nnc(-c2ccc(Cl)cc2Cl)n1C1CCCCC1)N1CCCC1,.,.,.,23µM,.,21µM
Cc1nc2ccc(Cc3ccc4nc(C)[nH]c4c3)cc2[nH]1,.,.,.,26µM,.,?
COc1cc2c[n+](C)c3c4ccccc4ccc3c2cc1OC,/,.,/,1.03µM,.,1.46µM
